Assay results: PubChem BioAssay (Tox21)
Records with an inconclusive call do not appear. Calls of active or inactive are those of the source. Unless noted, calls follow the shape of the dose curve; as a rule, active = well fitted curve in the direction sought with a large enough effect in the repeat runs; inconclusive = weak or mixed curves; inactive = no such curve, though single readings can be large; an effect the other way counts as inactive or inconclusive.

Key:
[1] = qHTS assay for small molecule agonists of the p53 signaling pathway (AID 651631; calls by dose curve; also: nearly all actives have a fitted effect of over 15% in size)
Summary of the method: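 Agonist mode screen using a stably integrated beta-lactamase gene under p53 response elements in HCT-116 cells. Compound exposure lasts 16 h at 37 °C; fluorescence intensity is measured following 2 h FRET substrate loading.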

[2] = qHTS assay for small molecules that induce genotoxicity in human embryonic kidney cells expressing luciferase-tagged ATAD5 (AID 651632); also: nearly all actives have a fitted effect of over 15% in size
Summary of the method: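 HEK293T cells carrying luciferase-tagged ATAD5 were given compound or DMSO vehicle and incubated 16 hr at 37C, 5% CO2. Luciferase activity was read after 30 min at room temperature with Amplite; a rise signals genotoxic stress.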

[3] = qHTS assay for small molecule agonists of the p53 signaling pathway - cell viability (AID 651633; calls by dose curve;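 also: p53RE-bla HCT reporter cells with a stable beta-lactamase p53 reporter; series mostly up to about 83 µM; nearly all actives have a fitted effect of over 30% in size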)
Summary of the method: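 Viability counter-read: CellTiter-Glo luminescence (30 min, room temperature) in the same p53RE-bla plates. These plates had been exposed to compounds for 16 h at 37 C.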

[4] = qHTS assay for small molecules that induce genotoxicity in human embryonic kidney cells expressing luciferase-tagged ATAD5 - cell viability (AID 651634; calls by dose curve; also: nearly all actives have a fitted effect of over 25% in size)
Summary of the method: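 HEK293T cells carrying luciferase-tagged ATAD5, 2,000 cells/well, exposed to compound for 15.5 hr at 37C. Viability read as live-cell protease activity by CellTiter-Fluor fluorescence after 30 min at 37C.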

[5] = qHTS assay for small molecule disruptors of the mitochondrial membrane potential - cell viability (AID 720634; calls by dose curve;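 also: human HepG2 liver cancer cells; series mostly up to about 83 µM; nearly all actives have a fitted effect of over 20% in size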)
Summary of the method: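 HepG2 cells, 2,000 per well, attached overnight, then treated 1 hr at 37 C, 5% CO2. Viability read as ATP by CellTiter-Glo luminescence after 30 min at room temperature. Read in the same wells as the m-MPI membrane-potential dye assay.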

[6] = qHTS assay for small molecule disruptors of the mitochondrial membrane potential (AID 720635)
Summary of the method: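 Mitochondrial membrane potential tracked with Mito-MPS dye, red aggregates (ex 540/em 590 nm) against green monomers (ex 490/em 535 nm). Compound treatment 1 hr at 37C, dye 30 min in HepG2.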

[7] = qHTS assay to test for compound auto fluorescence at 590 nm (red) in HepG2 cells (AID 720674)
Summary of the method: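 1 hr compound incubation on HepG2 cells, 37 C, 5% CO2; plate read ex 540 nm / em 590 nm; intensities reported as Rose Bengal sodium equivalents.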

[8] = qHTS assay to test for compound auto fluorescence at 460 nm (blue) in HEK293 cells (AID 720678)
Summary of the method: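 HEK293 cells (2,000 per well, medium with 10% dialyzed FBS) attached for 4-5 hr at 37C, then received compound and stood overnight at 37C, 5% CO2. Blue fluorescence was read at Ex/Em 405/460 nm and expressed relative to triamterene.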

[9] = qHTS assay to test for compound auto fluorescence at 590 nm (red) in HEK293 cells (AID 720679)
Summary of the method: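 HEK293 cells (2,000/well, medium with 10% dialyzed FBS) attached for 4-5 hr at 37C, received 23 nL compound and were incubated overnight at 37C, 5% CO2. Red fluorescence was then read at 540/590nm Ex/Em, referenced to Rose Bengal sodium.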

[10] = qHTS assay to test for compound auto fluorescence at 535 nm (green) in HEK293 cells (AID 720680)
[11] = qHTS assay to test for compound auto fluorescence at 460 nm (blue) in HEK293 cell free culture (AID 720681)
Summary of the method: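 Blue fluorescence (Ex 405/Em 460 nm, triamterene-equivalent) was read immediately after pin transfer of compound or DMSO into medium (DMEM, 10% FBS) without cells.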

[12] = qHTS assay to test for compound auto fluorescence at 535 nm (green) in HEK293 cell free culture (AID 720682)
Summary of the method: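 No cells present: wells hold DMEM supplemented with 10% FBS, into which compound or vehicle is pinned. Green emission is then recorded (485 nm excitation, 535 nm emission) and scaled to fluorescein.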

[13] = qHTS assay to test for compound auto fluorescence at 590 nm (red) in HEK293 cell free culture (AID 720683)
Summary of the method: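 Red-channel autofluorescence of compounds in culture medium (DMEM, 10% FBS), no cells, measured at 540/590 nm. Rose Bengal sodium is the reference fluorophore for equivalence.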

[14] = qHTS assay to test for compound auto fluorescence at 460 nm (blue) in HepG2 cell free culture (AID 720685)
Summary of the method: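 Compound (23 nL) or DMSO pinned into cell-free MEM with 10% FBS; blue fluorescence read at 405/460 nm excitation/emission, expressed as auto-fluorescence equivalency to triamterene.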

[15] = qHTS assay to test for compound auto fluorescence at 535 nm (green) in HepG2 cell free culture (AID 720686)
[16] = qHTS assay to test for compound auto fluorescence at 460 nm (blue) in HepG2 cells (AID 720687)
Summary of the method: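 Blue-channel autofluorescence (Ex/Em 405/460 nm, triamterene-equivalent) was measured after 1 hr compound exposure at 37 C, 5% CO2. Cells were HepG2, plated overnight at 37 C in MEM plus 10% FBS.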

[17] = molecular target: Glucocorticoid receptor (Homo sapiens) (UniProt P04150); assay: qHTS assay to identify small molecule agonists of the glucocorticoid receptor (GR) signaling pathway (AID 720691; active = well fitted activation curve with a large enough effect in the signal ratio in the repeat runs, not every such curve was filed as active; the % refers to the signal ratio; also: potency is read from the fitted curve at half-maximal effect)
Glucocorticoid receptor (Homo sapiens), sequence (P04150 whole entry, looked up): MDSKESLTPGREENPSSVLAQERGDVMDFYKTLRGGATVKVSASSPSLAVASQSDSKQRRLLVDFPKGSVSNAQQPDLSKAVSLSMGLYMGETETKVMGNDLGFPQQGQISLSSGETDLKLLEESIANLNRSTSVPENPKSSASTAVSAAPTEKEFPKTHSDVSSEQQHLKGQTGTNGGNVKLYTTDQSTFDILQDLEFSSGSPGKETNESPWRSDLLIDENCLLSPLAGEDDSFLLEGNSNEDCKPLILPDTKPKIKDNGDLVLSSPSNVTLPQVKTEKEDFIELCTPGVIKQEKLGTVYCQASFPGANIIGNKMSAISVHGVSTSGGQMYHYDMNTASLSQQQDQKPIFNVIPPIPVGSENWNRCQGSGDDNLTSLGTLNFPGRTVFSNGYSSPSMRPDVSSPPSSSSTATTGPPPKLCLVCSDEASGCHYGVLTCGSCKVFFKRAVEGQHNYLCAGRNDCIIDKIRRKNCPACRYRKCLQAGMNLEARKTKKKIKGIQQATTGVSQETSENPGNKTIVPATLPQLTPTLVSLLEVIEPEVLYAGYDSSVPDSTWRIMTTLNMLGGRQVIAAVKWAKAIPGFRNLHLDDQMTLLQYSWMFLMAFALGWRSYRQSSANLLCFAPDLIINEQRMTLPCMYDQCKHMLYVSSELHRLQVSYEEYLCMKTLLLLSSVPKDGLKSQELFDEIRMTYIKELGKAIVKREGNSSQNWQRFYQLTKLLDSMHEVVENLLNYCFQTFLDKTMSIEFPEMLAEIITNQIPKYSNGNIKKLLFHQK
Summary of the method: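 GR-bla HeLa cells carrying a GRE-driven beta-lactamase reporter, exposed to compounds for 18 h at 37 C. Reporter activation read as fluorescence after 2 h with LiveBLAzer B/G FRET substrate at room temperature.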

[18] = molecular target: Glucocorticoid receptor (Homo sapiens) (UniProt P04150); assay: qHTS assay to identify small molecule antagonists of the glucocorticoid receptor (GR) signaling pathway (AID 720692; active = well fitted inhibition curve with a large enough effect in the signal ratio in the repeat runs, not every such curve was filed as active; the % refers to the signal ratio)
Summary of the method: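 GR-bla HeLa cells carrying a GRE-driven beta-lactamase reporter received compound after 4 h plating, then dexamethasone (5 nM final). After 18 h at 37C, the FRET substrate was loaded for 2 h at room temperature and fluorescence read.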

[19] = qHTS assay to test for compound auto fluorescence at 535 nm (green) in HepG2 cells (AID 720675)
[20] = qHTS assay to test for compound auto fluorescence at 590 nm (red) in HepG2 cell free culture (AID 720684)
Summary of the method: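 Steps: dispense MEM/10% FBS medium, no cells; pin compound or DMSO vehicle; read red channel, Ex/Em 540/590 nm. Output given as Rose Bengal sodium equivalents.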
% is scaled to controls: 0 for no effect and ±100 for the full control effect.

CCC1C(=O)OCC1Cc1cncn1C (stereo unspecified)
inactive: Potency [1] | Potency [2] | Potency [3] | Potency [4] | outcome [5] | Potency [6] | outcome [7] | outcome [8] | outcome [9] | outcome [10] | outcome [11] | outcome [12] | outcome [13] | outcome [14] | outcome [15]

CC1(C)OC[C@@H](COC(=O)CCc2ccc(OC[C@@H](O)CNCCNC(=O)N3CCOCC3)cc2)O1
inactive: Potency [1] | Potency [2] | Potency [3] | Potency [4] | outcome [5] | Potency [6] | outcome [7] | outcome [8] | outcome [9] | outcome [10] | outcome [11] | outcome [12] | outcome [13] | outcome [14] | outcome [15] | outcome [16] | Potency [17] | Potency [18]

O=C(CO)[C@@H](O)[C@H](O)[C@@H](O)CO
inactive: Potency [1] | Potency [2] | Potency [3] | Potency [4] | outcome [5] | Potency [6] | outcome [7] | outcome [19] | outcome [8] | outcome [10] | outcome [11] | outcome [12] | outcome [13] | outcome [14] | outcome [15] | outcome [16] | Potency [17] | Potency [18]

Cc1ccnc(NS(=O)(=O)c2ccc(N)cc2)n1
inactive: Potency [1] | Potency [2] | Potency [3] | Potency [4] | outcome [5] | Potency [6] | fluorescence, relative to Rose Bengal [7] 0.0946% [at 18.6 µM] | fluorescence, % of fluorescein control [19] 0.0423% [at 18.6 µM] | fluorescence, % of triamterene [8] 0.0233% [at 18.6 µM] | fluorescence, % of fluorescent control [9] 0.0091% [at 18.6 µM] | fluorescence, % of fluorescein [10] -0.0062% [at 18.6 µM] | fluorescence, % of fluorescent control [11] -0.0731% [at 18.6 µM] | activity change [12] 0.0378% [at 18.6 µM] | fluorescence, % of fluorescent control [13] -0.145% [at 18.6 µM] | fluorescence, % of Rose Bengal [20] 0.0665% [at 18.6 µM] | fluorescence, % of fluorescent control [14] 0.0941% [at 18.6 µM] | fluorescence, % of fluorescent control [16] -0.0164% [at 18.6 µM] | Potency [17] | Potency [18]

C[N+]1(C)CCCC(OC(=O)C(O)(c2ccccc2)c2ccccc2)C1 (stereo unspecified)
active: Potency [17] 7.23 µM
inactive: Potency [1] | Potency [2] | Potency [3] | Potency [4] | outcome [5] | Potency [6] | fluorescence, relative to Rose Bengal [7] 0.011% [at 18.6 µM] | fluorescence, % of fluorescein control [19] -0.152% [at 18.6 µM] | fluorescence, % of triamterene [8] 0.0818% [at 18.6 µM] | fluorescence, % of fluorescent control [9] 0.215% [at 18.6 µM] | fluorescence, % of fluorescein [10] -0.129% [at 18.6 µM] | fluorescence, % of fluorescent control [11] 0.158% [at 18.6 µM] | activity change [12] -0.0354% [at 18.6 µM] | fluorescence, % of fluorescent control [13] 0.023% [at 18.6 µM] | fluorescence, % of Rose Bengal [20] -0.11% [at 18.6 µM] | fluorescence, % of fluorescent control [14] -0.0313% [at 18.6 µM] | fluorescence, % of fluorescein control [15] -0.0015% [at 18.6 µM]

Clc1cc(Cl)cc(Cl)c1
inactive: Potency [1] | Potency [2] | Potency [3] | Potency [4] | outcome [5] | Potency [6] | outcome [7] | outcome [19] | outcome [8] | outcome [9] | outcome [10] | outcome [11] | outcome [12] | outcome [13] | outcome [20] | outcome [14] | outcome [15] | outcome [16] | Potency [17] | Potency [18]

CC(=O)N1C[C@H](O)C[C@H]1C(=O)O
inactive: Potency [1] | Potency [2] | Potency [3] | Potency [4] | outcome [5] | Potency [6] | outcome [7] | outcome [19] | outcome [8] | outcome [9] | outcome [10] | outcome [11] | outcome [12] | outcome [13] | outcome [20] | outcome [14] | outcome [15] | Potency [17] | Potency [18]

C[N+](C)(CCOc1ccccc1)Cc1cccs1
inactive: Potency [1] | Potency [2] | Potency [3] | Potency [4] | outcome [5] | Potency [6] | outcome [7] | outcome [19] | outcome [9] | outcome [10] | outcome [11] | outcome [12] | outcome [13] | outcome [20] | outcome [14] | outcome [15] | outcome [16] | Potency [17] | Potency [18]

C=C(C)C(=O)OCC1CCCO1 (stereo unspecified)
inactive: Potency [1] | Potency [2] | Potency [3] | Potency [4] | outcome [5] | Potency [6] | outcome [7] | outcome [19] | outcome [8] | outcome [9] | outcome [10] | outcome [11] | outcome [12] | outcome [13] | outcome [20] | outcome [14] | outcome [15] | outcome [16] | Potency [17] | Potency [18]

Cc1ccc(C(=O)Nc2ccc(S(=O)(=O)O)c3cc(S(=O)(=O)O)cc(S(=O)(=O)O)c23)cc1NC(=O)c1cccc(NC(=O)Nc2cccc(C(=O)Nc3cc(C(=O)Nc4ccc(S(=O)(=O)O)c5cc(S(=O)(=O)O)cc(S(=O)(=O)O)c45)ccc3C)c2)c1
inactive: Potency [1] | Potency [2] | Potency [3] | Potency [4] | outcome [5] | outcome [7] | outcome [19] | outcome [8] | outcome [9] | outcome [10] | outcome [11] | outcome [12] | outcome [13] | outcome [20] | outcome [14] | outcome [15] | outcome [16] | Potency [17] | Potency [18]

CC(=O)C1CCCCC1=O (stereo unspecified)
inactive: Potency [1] | Potency [2] | Potency [3] | Potency [4] | outcome [5] | outcome [7] | outcome [19] | outcome [8] | outcome [9] | outcome [10] | outcome [11] | outcome [12] | outcome [13] | outcome [20] | outcome [14] | outcome [15] | Potency [17] | Potency [18]

Cc1ccc(C(=O)c2ccc(CC(=O)O)n2C)cc1
inactive: Potency [1] | Potency [2] | Potency [3] | Potency [4] | outcome [5] | fluorescence, relative to Rose Bengal [7] 0.352% [at 18.6 µM] | fluorescence, % of fluorescein control [19] 0.0458% [at 18.6 µM] | fluorescence, % of triamterene [8] -0.184% [at 18.6 µM] | fluorescence, % of fluorescent control [9] 0.256% [at 18.6 µM] | fluorescence, % of fluorescein [10] -0.0701% [at 18.6 µM] | fluorescence, % of fluorescent control [11] 0.0612% [at 18.6 µM] | activity change [12] -0.0078% [at 18.6 µM] | fluorescence, % of fluorescent control [13] 0.0035% [at 18.6 µM] | fluorescence, % of Rose Bengal [20] 0.0726% [at 18.6 µM] | fluorescence, % of fluorescent control [14] -0.117% [at 18.6 µM] | fluorescence, % of fluorescein control [15] -0.0798% [at 18.6 µM]

CCC(C)(CCCC(C)C)OC(C)=O (stereo unspecified)
inactive: Potency [1] | Potency [2] | Potency [3] | Potency [4] | outcome [5] | Potency [6] | outcome [19] | outcome [8] | outcome [10] | outcome [11] | outcome [12] | outcome [13] | outcome [20] | outcome [14] | outcome [16] | Potency [17] | Potency [18]
